The record followed here is PubChem BioAssay (NCATS).

The target of test [1] is DNA repair nuclease/redox regulator APEX1 (Homo sapiens) (UniProt P27695). Nature of the test: qHTS Validation Assay for Inhibitors of the Human Apurinic/apyrimidinic Endonuclease 1 (APE1) (AID 1705; note: potency is the fitted concentration of half-maximal effect). The procedure, abridged: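 Substrate: 50 nM final fluorophore/quencher THF-abasic duplex. Enzyme preincubated with compounds 15 min, RT. Progress derived from fluorescence difference, third minus first kinetic read.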
DNA repair nuclease/redox regulator APEX1 (Homo sapiens), sequence (P27695 whole entry, looked up): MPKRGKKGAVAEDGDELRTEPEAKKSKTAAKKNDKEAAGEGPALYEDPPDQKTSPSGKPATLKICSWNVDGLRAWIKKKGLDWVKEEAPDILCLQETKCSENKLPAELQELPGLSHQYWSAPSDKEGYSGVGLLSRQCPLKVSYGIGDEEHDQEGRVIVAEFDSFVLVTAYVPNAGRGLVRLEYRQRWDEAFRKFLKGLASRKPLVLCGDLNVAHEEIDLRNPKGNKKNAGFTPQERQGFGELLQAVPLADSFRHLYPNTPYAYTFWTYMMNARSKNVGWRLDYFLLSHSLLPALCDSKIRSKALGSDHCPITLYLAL
(In general: In qHTS, concentration-response curves come from the screen itself.)

The target in test [2] is Endonuclease 4 (Escherichia coli (strain K12)) (UniProt P0A6C1). Nature of the test: Counterscreen for APE1 Inhibitors: qHTS Validation Assay for Inhibitors of Endonuclease IV (AID 1708). The procedure, abridged: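 qHTS concentration-response format; LOPAC1280 tested under APE1-screen conditions. 2 nM enzyme, 15 min compound preincubation at RT, then 50 nM TAMRA/BHQ-2 abasic substrate; kinetic fluorescence read, three reads at 60 s intervals.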
For orientation: The purpose of a counterscreen is to sort out artefacts and off-target activity.

Test [3] can be described thus: qHTS for differential inhibitors of proliferation of Plasmodium falciparum line 7G8 (AID 1815).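 Note: parasite growth measured after three days of incubation.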 Note: potency is the fitted concentration of half-maximal effect.
The nature of test [4]: qHTS for differential inhibitors of proliferation of Plasmodium falciparum line GB4 (AID 1816).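 Note: parasite growth measured after 72 h incubation.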 Note: potency is the fitted concentration of half-maximal effect. To be noted: Potency: Plasmodium falciparum GB4 proliferation inhibition.
Test [5] is described as follows: qHTS for differential inhibitors of proliferation of Plasmodium falciparum line 3D7 (AID 1876). Note: potency is the fitted concentration of half-maximal effect.
Test [6] in a line: qHTS for differential inhibitors of proliferation of Plasmodium falciparum line D10 (AID 1877).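 Note: parasites grown with compound for 72 h before DNA staining.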 Note: potency is the fitted concentration of half-maximal effect.
Test [7] can be described thus: qHTS for differential inhibitors of proliferation of Plasmodium falciparum line Dd2 (AID 1882). Note: nearly all actives have a fitted effect of over 65% in size. Note: potency is the fitted concentration of half-maximal effect. To be noted: Potency: Plasmodium falciparum Dd2 proliferation inhibition. The procedure, abridged: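 Dd2-infected erythrocytes (0.3% parasitemia, 2.5% hematocrit final) incubated with compound 72 h at 37 C, 5% CO2; lysed with saponin/Triton buffer containing SYBR Green I, incubated overnight in the dark, then read by fluorescence (485/535 nm). Normalized to 0.29 uM artemisinin and DMSO.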

A short description of test [8]: qHTS for differential inhibitors of proliferation of Plasmodium falciparum line HB3 (AID 1886).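 Note: parasites grown with compound for 72 h before SYBR Green readout.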 Note: potency is the fitted concentration of half-maximal effect. The settings on record: Potency: Plasmodium falciparum HB3 proliferation inhibition.
For test [9], the target named is Ferritin light chain (Equus caballus) (UniProt P02791). In words: qHTS Validation Assay for Identification of Novel General Anesthetics (AID 2323). Note: series mostly up to about 77 µM. The procedure, abridged:
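Normalized fluorescence response, scaled between free 1-AMA and 1-AMA/apoferritin complex, fitted to a four-parameter Hill equation for concentration-effect values. Binding mix: 10 uM horse-spleen apoferritin, 50% saturated 1-AMA in PBS; read 380/535 nm after 10 min.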

Test [10] has as its target ATP-dependent DNA helicase Q1 (Homo sapiens) (UniProt P46063). Nature of the test: qHTS Validation Assay for Inhibitors of RecQ-Like Dna Helicase 1 (RECQ1) (AID 2353). The procedure, abridged: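 50 nM RECQ1T1 preincubated 15 min with compound in Tris pH 8.0 buffer with MgCl2, DTT, Tween-20 and 2.5 ug/ml poly(dI-dC); started with 200 nM TAMRA/BHQ-2 forked duplex and 2 mM ATP. Unwinding read as fluorescence (525/598 nm), two reads 2 h apart.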

Test [11] in a line: Cytometric Cell-Based qHTS for Inhibitors of the mTORC1 Signaling Pathway in MEF (Tsc2-/-, p53-/-) Cells (AID 2660).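 Note: Tsc2 and p53 null MEFs carrying empty vector with compound for 24 h; percent of cells above a phospho-rpS6 to PI ratio cutoff in each well; series mostly up to about 38 µM.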 The procedure, abridged: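 Percent of cells positive for normalized phospho-S6 staining is reported, with the cutoff set from rapamycin (7.5 nM) versus DMSO wells. Tsc2-/-, p53-/- MEFs received compound for 24 hrs.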
The nature of test [12]: High Content Imaging Cell-Based qHTS for Inhibitors of the mTORC1 Signaling Pathway in MEF (Tsc2-/-, p53-/-) Cells (AID 2666).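 Note: percent of cells scored positive for phospho-rpS6 Ser235/236 immunostaining by imaging.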 Note: potency is the fitted concentration of half-maximal effect. The procedure, abridged: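 Cells were plated, dosed with compound after 24 hrs, and incubated another 24 hrs at 37 degree Celsius. Fixed cells were immunostained for phospho-rpS6 Ser235/236 and counterstained, and the normalized signal was scored as % active cells against rapamycin and DMSO controls.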

Test [13] can be described thus: High Content Imaging Cell-Based qHTS for Inhibitors of the mTORC1 Signaling Pathway in MEF Cells (AID 2667). Note: potency is the fitted concentration of half-maximal effect. The procedure, abridged: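 Immunofluorescence for rpS6 phosphorylation in MEFs of Tsc2-/-, p53-/- background rescued with WT Tsc2. Compound exposure lasted 24 hrs. Inhibition was scored against rapamycin-treated control wells.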
Test [14] in a line: Counterscreen for APE1 Inhibitors: Fluorescent Dye Displacement Validation Assay (AID 1707). The procedure, abridged: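 ThO 250 nM + dsDNA 50 nM (THF abasic site, 5'-TAMRA), Tris-HCl pH7.5/50mM NaCl/2 mM MgCl2/0.01% Tween-20; compounds pin-transferred; ex 480/em 540 nm endpoint. Neutral = no compound; no-DNA ThO wells = negative control.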
The nature of test [15]: qHTS for differential inhibitors of proliferation of Plasmodium falciparum line W2 (AID 1883).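 Note: potency is the fitted concentration of half-maximal effect; parasites grown with compound for 72 h before lysis and staining.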 To be noted: Potency: Plasmodium falciparum W2 proliferation inhibition.
The target of test [16] is RecQ-like DNA helicase BLM (Homo sapiens) (UniProt P54132). Nature of the test: qHTS Validation Assay for Inhibitors of Bloom's syndrome helicase (BLM) (AID 2364). The procedure, abridged:
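Forked 20-bp duplex substrate (200 nM, TAMRA/BHQ-2) plus 2 mM ATP added after 15 min compound preincubation with 50 nM enzyme, pH 8.0, poly(dI-dC) 2.5 ug/ml. Strand separation followed by fluorescence (525/598 nm) over 2 h, normalized to enzyme-free and DMSO controls.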

Test [17] in a line: qHTS Assay for Identification of Small Molecule Inducers of Hypoxia Response (AID 2120; active = well fitted curve in the direction sought with a large enough effect in the signal ratio, with a control signal flat, not every such curve was filed as active; the % refers to the signal ratio). The procedure, abridged: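 ME-180 HRE-bla cells plated in Opti-MEM/0.5% dialyzed FBS, rested 4-5 h, then dosed with compound titrations by pin tool. After 17 h at 37 degrees C, CCF4 dye loaded 2.5 h at RT; 460/530 nm ratio gave %Activity and AC50.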
Test [18] in a line: qHTS Assay for Modulators of Human Peripheral Myelin Protein 22 (PMP22) Expression/Activity (AID 1967; active = well fitted curve in the direction sought with a large enough effect in the signal ratio; the % refers to the signal ratio). The procedure, abridged: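 Engineered MSC80 cells, Pmp22-promoter green and EF-alpha red luciferase reporters; 24h compound treatment at 37 °C. Concentration-response fits on green, red and ratio signals, each overlap-corrected, with %Activity normalized to untreated wells.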

Inconclusive results are not listed. Active and inactive are the calls of the source. Unless noted, calls come from the whole dose curve; as a rule, active = well fitted curve in the direction sought with a large enough effect; inconclusive = small, poorly fitted or top-dose-only effect, or another doubt; inactive = no such curve, though single readings can be large; an effect the other way counts as inactive or inconclusive.

Ferritin light chain (Equus caballus), sequence (P02791 2-175 limits assumed): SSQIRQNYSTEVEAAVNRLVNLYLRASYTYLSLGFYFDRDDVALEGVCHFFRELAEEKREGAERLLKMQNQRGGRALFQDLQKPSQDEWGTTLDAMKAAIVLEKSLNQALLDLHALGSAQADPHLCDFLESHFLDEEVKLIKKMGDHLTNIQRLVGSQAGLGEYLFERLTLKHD
ATP-dependent DNA helicase Q1 (Homo sapiens), sequence (P46063 whole entry, looked up): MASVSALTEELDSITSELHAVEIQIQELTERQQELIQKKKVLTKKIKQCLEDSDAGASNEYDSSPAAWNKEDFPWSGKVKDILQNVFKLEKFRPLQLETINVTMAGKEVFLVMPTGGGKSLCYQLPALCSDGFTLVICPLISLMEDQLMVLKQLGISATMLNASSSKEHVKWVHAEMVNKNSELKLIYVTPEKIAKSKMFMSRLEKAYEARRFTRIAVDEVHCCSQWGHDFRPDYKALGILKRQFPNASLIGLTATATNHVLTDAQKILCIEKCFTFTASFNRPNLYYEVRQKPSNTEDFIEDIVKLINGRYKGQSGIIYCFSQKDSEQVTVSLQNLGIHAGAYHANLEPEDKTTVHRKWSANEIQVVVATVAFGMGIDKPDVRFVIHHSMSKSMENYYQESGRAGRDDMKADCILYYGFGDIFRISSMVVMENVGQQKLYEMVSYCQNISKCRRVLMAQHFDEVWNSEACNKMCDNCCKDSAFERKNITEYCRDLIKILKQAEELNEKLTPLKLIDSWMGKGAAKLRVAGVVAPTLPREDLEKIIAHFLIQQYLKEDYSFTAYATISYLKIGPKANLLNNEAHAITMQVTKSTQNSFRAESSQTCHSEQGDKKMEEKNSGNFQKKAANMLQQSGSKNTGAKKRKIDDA
RecQ-like DNA helicase BLM (Homo sapiens), sequence (P54132 whole entry, looked up): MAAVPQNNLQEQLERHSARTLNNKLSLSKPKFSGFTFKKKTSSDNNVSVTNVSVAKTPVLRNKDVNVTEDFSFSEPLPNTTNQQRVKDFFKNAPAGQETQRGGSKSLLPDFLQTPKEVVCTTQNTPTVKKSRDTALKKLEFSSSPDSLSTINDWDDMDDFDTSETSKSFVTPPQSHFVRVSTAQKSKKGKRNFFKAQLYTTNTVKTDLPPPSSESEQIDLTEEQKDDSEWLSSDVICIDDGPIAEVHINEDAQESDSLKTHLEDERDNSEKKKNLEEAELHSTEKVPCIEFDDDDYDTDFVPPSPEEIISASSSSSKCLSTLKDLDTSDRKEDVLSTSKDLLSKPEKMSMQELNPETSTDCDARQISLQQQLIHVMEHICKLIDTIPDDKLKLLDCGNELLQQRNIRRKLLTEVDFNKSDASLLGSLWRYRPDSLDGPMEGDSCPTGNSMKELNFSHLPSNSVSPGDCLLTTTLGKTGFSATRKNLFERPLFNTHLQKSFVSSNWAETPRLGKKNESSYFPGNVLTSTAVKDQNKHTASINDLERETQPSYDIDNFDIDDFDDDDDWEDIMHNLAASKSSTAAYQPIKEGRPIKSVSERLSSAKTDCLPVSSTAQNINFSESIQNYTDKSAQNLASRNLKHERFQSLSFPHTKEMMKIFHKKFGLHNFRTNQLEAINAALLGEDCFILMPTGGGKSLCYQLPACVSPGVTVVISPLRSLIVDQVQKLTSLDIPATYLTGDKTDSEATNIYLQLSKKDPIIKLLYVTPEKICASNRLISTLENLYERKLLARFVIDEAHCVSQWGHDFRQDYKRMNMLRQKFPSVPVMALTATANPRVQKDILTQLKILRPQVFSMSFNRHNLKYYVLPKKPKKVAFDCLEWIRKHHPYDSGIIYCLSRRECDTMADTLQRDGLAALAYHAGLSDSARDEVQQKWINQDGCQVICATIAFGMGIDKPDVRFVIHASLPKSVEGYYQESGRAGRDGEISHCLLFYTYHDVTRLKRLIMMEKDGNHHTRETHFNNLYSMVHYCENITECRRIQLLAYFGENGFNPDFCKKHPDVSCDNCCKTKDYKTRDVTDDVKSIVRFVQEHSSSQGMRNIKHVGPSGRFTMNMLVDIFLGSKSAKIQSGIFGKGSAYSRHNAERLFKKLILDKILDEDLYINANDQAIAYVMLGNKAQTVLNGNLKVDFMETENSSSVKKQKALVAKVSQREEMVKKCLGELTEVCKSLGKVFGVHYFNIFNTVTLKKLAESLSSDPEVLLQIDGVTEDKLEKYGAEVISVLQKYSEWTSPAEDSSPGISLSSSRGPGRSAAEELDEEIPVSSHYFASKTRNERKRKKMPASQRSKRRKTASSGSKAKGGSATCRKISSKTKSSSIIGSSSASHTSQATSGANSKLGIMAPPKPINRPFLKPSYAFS

With `N[C@@H](CCl)C(=O)O`, the Potency entry in test [1], in [2], in [3], in [4], in test [5] and in test [6] was “inactive” each time. Also, the Potency entry in test [7], in test [8], in [10], in test [11], in test [12] and in test [13] was “inactive” throughout. Further, the result in [9] was inactive.

Regarding `COc1cc(CC(C)N)c(OC)cc1I` (stereo not given), the Potency result in test [1], in test [14], in [5], in test [6], in [8] and in test [10] was “inactive” each time. Besides, the Potency result in test [16], in [11], in [12] and in [13] was “inactive” in each case. Moreover, the Potency in test [3] is 10 µM (active); in [4], 6.31 µM (active); in test [15], 4.47 µM (active). The molecule was classed as inactive in test [9].

For the molecule `CCCN(CCC)[C@H]1CCc2c(F)ccc(O)c2C1`, the Potency result in test [14], in test [2], in test [10], in test [16], in test [11] and in [12] was “inactive” throughout. Further, in [13], the Potency result was “inactive”. For the same molecule, the Potency in test [3] was 1 µM (active); in test [4] it was 0.501 µM (active); in [5], 2 µM (active); in [6], 2.24 µM (active); in [7], 1.26 µM (active); in [15], 0.447 µM (active). Further, in test [8], the Potency was 1.41 µM (active). The outcome in test [9] was inactive.

Consider `NCC(O)c1cc(O)c(O)cc1F` (stereo not given), for which, in [1], the Potency is 35.5 µM (active). In addition, the Potency entry in test [2], in test [4], in test [5], in test [6], in test [7] and in [8] was “inactive” in each case. Further, the Potency entry in [11], in test [12] and in test [13] was “inactive” each time. The molecule was classed as inactive in [9].

As for `CC(C)Nc1ccc(Nc2ccccc2)cc1`, the result in [17] was inactive.

Regarding `CC(N)Cc1c[nH]c2ccc(OCc3cccs3)cc12` (stereo not given), the Potency result in test [1], in [10], in [16], in [11] and in test [12] was “inactive” throughout. For the same molecule, the Potency in test [3] is 7.94 µM (active); in test [4], 7.94 µM (active); in test [5], 10 µM (active); in test [15], 7.94 µM (active); in test [8], 11.2 µM (active); in test [13], 13.1 µM (active). For the same molecule, in [9], the molecule was classed as inactive.

On to `OC1CCCCC1N1CCC(c2ccccc2)CC1` (stereo not given), for which the Potency result in test [14], in test [2], in test [5], in [6], in [7] and in test [8] was “inactive” in each case. The Potency result in test [10], in [11], in [12] and in test [13] was “inactive” throughout. Besides, the Potency in [15] is 10 µM (active). Besides, the call in [18] and in test [9] was inactive.

Regarding `NC(N)=Nc1ccc2[nH]c3c(c2c1)C[C@@]1(O)[C@H]2Cc4ccc(O)c5c4[C@@]1(CCN2CC1CC1)[C@H]3O5`, the Potency entry in test [1], in test [2], in test [3], in test [5], in test [7] and in test [8] was “inactive” in each case. Further, the Potency entry in [16] and in test [13] was “inactive” each time.

For the molecule `CCn1cnc2c(Nc3cccc(Cl)c3)nc(N[C@@H]3CCCC[C@@H]3N)nc21`, the Potency entry in test [2], in [10] and in [16] was “inactive” in each case. The Potency was 3.16 µM (active) in test [3]; 3.98 µM (active) in test [4]; 2.82 µM (active) in [5]; 7.94 µM (active) in test [6]; 11.2 µM (active) in test [7]; 2.82 µM (active) in test [15]. Further, the Potency in test [8] is 8.91 µM (active); in [12], 18.5 µM (active). Moreover, the outcome in test [9] was inactive.

In the case of `NC(=O)c1ccc(OCC(O)CN2CC=C(c3ccc(F)cc3)CC2)cc1` (stereo not given), the Potency entry in test [1], in test [2], in test [10], in test [16], in test [11] and in test [12] was “inactive” each time. Also, the Potency result in [13] was “inactive”. Further, the Potency in test [4] is 10 µM (active); in [5], 11.2 µM (active); in [15] it was 7.94 µM (active). Besides, in [9], the outcome was inactive.

Regarding `CC(C)NP(=O)(NC(C)C)OP(=O)(NC(C)C)NC(C)C`, the Potency entry in test [1], in test [2], in [7], in test [10], in test [16] and in test [11] was “inactive” in each case. Further, the Potency entry in test [12] and in [13] was “inactive” each time. In addition, in test [15], the Potency is 11.2 µM (active). The call in [18] and in test [9] was inactive.

Take `CC(N)[C@H](O)c1ccc(O)c(O)c1` (stereo not given in full): the Potency entry in test [14], in test [2], in [3], in test [4], in test [5] and in test [6] was “inactive” in each case. In addition, the Potency result in test [7], in test [8], in [10], in [11] and in [12] was “inactive” throughout. Besides, the molecule was classed as inactive in test [18] and in test [9].

In the case of `Cc1sc2ccccc2c1CC1=NCCN1`, the Potency result in [1], in [2], in test [10], in [16], in [11] and in test [12] was “inactive” throughout. In test [13], the Potency entry is “inactive”. For the same molecule, the Potency is 14.1 µM (active) in test [4] and 8.91 µM (active) in test [15]. The molecule was called inactive in [18] and in test [9].
